# The supplement of paper PMC12645437, “Orthogonal IMiD-Degron Pairs Induce Selective Protein Degradation in Cells” (ACS Chemical Biology, 2025)
# In all, about 8,300 sequences were measured (“log2 fold change of degron read counts, EGFP-low vs EGFP+ sorted cells (limma voom), compound-induced degradation”: median about -1.1, highest 2% from about 3.2 on). The full list was thinned out, with the highest values kept by preference.
# T1: CRBN, Q96SW2
# T1 chain: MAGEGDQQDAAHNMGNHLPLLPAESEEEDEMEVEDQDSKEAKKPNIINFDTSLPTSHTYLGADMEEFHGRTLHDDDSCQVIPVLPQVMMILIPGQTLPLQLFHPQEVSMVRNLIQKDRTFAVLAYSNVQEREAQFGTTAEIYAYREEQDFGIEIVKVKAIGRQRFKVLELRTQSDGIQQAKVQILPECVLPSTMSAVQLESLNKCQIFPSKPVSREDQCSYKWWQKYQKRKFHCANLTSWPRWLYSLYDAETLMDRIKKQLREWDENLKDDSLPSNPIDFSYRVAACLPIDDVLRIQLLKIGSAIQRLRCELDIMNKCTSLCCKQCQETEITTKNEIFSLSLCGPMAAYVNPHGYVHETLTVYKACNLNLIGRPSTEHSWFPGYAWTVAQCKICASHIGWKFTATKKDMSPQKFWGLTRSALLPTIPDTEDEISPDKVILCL
# Target: T1, CRBN, Q96SW2
# Test: log2 fold change of degron read counts, EGFP-low vs EGFP+ sorted cells (limma voom), compound-induced degradation; higher = more compound-induced degradation of the degron-EGFP fusion; degrons are variants of IKZF1/3 zinc finger 2; compound dose not given here
# Details: Jurkat, 18 h
# [1] = compound: compound 19 (5-tert-butyl-thalidomide)
# [2] = compound: compound 22 (5-morpholino-thalidomide)
# [3] = compound: compound 33 (diphenyl IMiD analogue)
# 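Note: pooled lentiviral library of zinc finger degron-EGFP fusions in mCherry-positive Jurkat cells, FACS-sorted after compound exposure, with degron abundance counted by next-generation sequencing.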
Sequence,log2 fold change of degron read counts [1],log2 fold change of degron read counts [2],log2 fold change of degron read counts [3],log2 fold change of degron read counts (compound: thalidomide)
"FICEICGRSFTQKGNLLRHIKL [46F_47I_49E_50I_52G_53R_54S_55F_67L_, Q9UKT9]",-2.87,-2.13,-1.31,-0.772
"FYCEICGRYFTQKGNLLRHIKL [46F_47Y_49E_50I_52G_53R_54Y_55F_67L_, Q9UKT9]",1.09,0.388,-0.525,-1.2
"FYCNICGACFTQKGNLLRHIKL [46F_47Y_49N_50I_52G_53A_54C_55F_67L_, Q9UKT9]",2.86,3.15,1.94,0.278
"FRCNICGACFTQKGNLLRHIKL [46F_47R_49N_50I_52G_53A_54C_55F_67L_, Q9UKT9]",-1.25,-0.613,0.532,0.406
"FWCNICGACFTQKGNLLRHIKL [46F_47W_49N_50I_52G_53A_54C_55F_67L_, Q9UKT9]",2.95,3.36,1.98,0.445
"FKCNICGACFTQKGNLLRHIKL [46F_47K_49N_50I_52G_53A_54C_55F_67L_, Q9UKT9]",-1.31,-2.26,-2.53,-1.43
"FSCNICGACFTQKGNLLRHIKL [46F_47S_49N_50I_52G_53A_54C_55F_67L_, Q9UKT9]",0.632,1.69,2.11,1.06
"FQCNICGACFTQKGNLLRHIKL [46F_47Q_49N_50I_52G_53A_54C_55F_67L_, Q9UKT9]",-0.735,1.82,1.65,3.38
"FVCDQCGAFFTQKGNLLRHIKL [46F_47V_49D_50Q_52G_53A_54F_55F_67L_, Q9UKT9]",-2.6,-2.32,-2.12,-2.19
"FFCSVCGHPFTQKGNLLRHIKL [46F_47F_49S_50V_52G_53H_54P_55F_67L_, Q9UKT9]",-0.493,-1.26,-1.56,-1.25
"FGCPVCGAHFTQKGNLLRHIKL [46F_47G_49P_50V_52G_53A_54H_55F_67L_, Q9UKT9]",2.85,0.903,1.38,0.174
"FQCPVCGAHFTQKGNLLRHIKL [46F_47Q_49P_50V_52G_53A_54H_55F_67L_, Q9UKT9]",-0.252,1.64,1.32,3.27
"FVCPVCGAHFTQKGNLLRHIKL [46F_47V_49P_50V_52G_53A_54H_55F_67L_, Q9UKT9]",-0.62,1.87,1.15,2.07
"FDCPVCGAHFTQKGNLLRHIKL [46F_47D_49P_50V_52G_53A_54H_55F_67L_, Q9UKT9]",2.9,1.04,0.819,1.19
"FYCPVCGAHFTQKGNLLRHIKL [46F_47Y_49P_50V_52G_53A_54H_55F_67L_, Q9UKT9]",2.89,3.48,2.31,0.928
"FMCPVCGAHFTQKGNLLRHIKL [46F_47M_49P_50V_52G_53A_54H_55F_67L_, Q9UKT9]",-0.687,0.177,2.13,0.77
"FWCPVCGAHFTQKGNLLRHIKL [46F_47W_49P_50V_52G_53A_54H_55F_67L_, Q9UKT9]",2.57,3.79,1.99,0.84

Sequence,log2 fold change of degron read counts [1],log2 fold change of degron read counts [2],log2 fold change of degron read counts [3],log2 fold change of degron read counts (compound: thalidomide)
"FACPVCGAHFTQKGNLLRHIKL [46F_47A_49P_50V_52G_53A_54H_55F_67L_, Q9UKT9]",2.93,1.05,0.871,0.221
"FRCPVCGAHFTQKGNLLRHIKL [46F_47R_49P_50V_52G_53A_54H_55F_67L_, Q9UKT9]",-0.862,-0.227,0.973,0.478
"LACEICGFLCTQKGNLLRHIKL [46L_47A_49E_50I_52G_53F_54L_55C_67L_, Q9UKT9]",0.343,-0.688,-1.12,-0.901
"FGCDICGAFFTQKGNLLRHIKL [46F_47G_49D_50I_52G_53A_54F_55F_67L_, Q9UKT9]",0.984,-0.922,1.74,-1.18
"FECPICGHKFTQKGNLLRHIKL [46F_47E_49P_50I_52G_53H_54K_55F_67L_, Q9UKT9]",-3.48,-2.51,-2.67,-1.19
"FDCEICGRLFTQKGNLLRHIKL [46F_47D_49E_50I_52G_53R_54L_55F_67L_, Q9UKT9]",-2.24,-1.71,-0.0163,-0.815
"FWCDICGATFTQKGNLLRHIKL [46F_47W_49D_50I_52G_53A_54T_55F_67L_, Q9UKT9]",2.74,3.05,0.604,-1.08
"FGCEICGREFTQKGNLLRHIKL [46F_47G_49E_50I_52G_53R_54E_55F_67L_, Q9UKT9]",-2.14,-2.75,-2.14,-2.84
"FACEICGAFFTQKGNLLRHIKL [46F_47A_49E_50I_52G_53A_54F_55F_67L_, Q9UKT9]",2.61,0.556,-0.131,-0.84
"FYCEICGAFFTQKGNLLRHIKL [46F_47Y_49E_50I_52G_53A_54F_55F_67L_, Q9UKT9]",3.38,3.27,2.4,-0.228
"FECEICGARFTQKGNLLRHIKL [46F_47E_49E_50I_52G_53A_54R_55F_67L_, Q9UKT9]",1.13,-0.528,1.59,3.55
"FWCEICGALFTQKGNLLRHIKL [46F_47W_49E_50I_52G_53A_54L_55F_67L_, Q9UKT9]",2.93,2.99,2.06,-0.0847
"FECEICGALFTQKGNLLRHIKL [46F_47E_49E_50I_52G_53A_54L_55F_67L_, Q9UKT9]",-2.06,-1.77,0.784,1.34
"FFCEICGARFTQKGNLLRHIKL [46F_47F_49E_50I_52G_53A_54R_55F_67L_, Q9UKT9]",3.53,3.66,1.66,1.89
"FWCEICGARFTQKGNLLRHIKL [46F_47W_49E_50I_52G_53A_54R_55F_67L_, Q9UKT9]",3.43,3.51,1.48,1.46
"FCCEICGAFFTQKGNLLRHIKL [46F_47C_49E_50I_52G_53A_54F_55F_67L_, Q9UKT9]",0.678,-0.0744,1.4,-0.2
"FTCEICGARFTQKGNLLRHIKL [46F_47T_49E_50I_52G_53A_54R_55F_67L_, Q9UKT9]",1.84,3.12,1.85,3.23
